The results in this text go back to PubChem BioAssay AID493244 (The Scripps Research Institute Molecular Screening Center, 2011).

“And” between values parts separate entries of the source, which are not always exact repeats. Equal entries are not always repeated. The campaign covered roughly 340,000 compounds. About 390 (0.11%) were called active. This is one part of a sample in which actives are shown more often than they occur.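 How the source made its calls: active means inhibition above the mean inhibition of all tested compounds plus 3 SD (cut at about 17% in these data); inactive means the rest.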

Broadly, the inhibition is the drop in the measured response relative to a control, in per cent.

This assay addresses Troponin I, cardiac muscle (Homo sapiens) + Troponin T, cardiac muscle (Homo sapiens) + Troponin C, slow skeletal and cardiac muscles (Homo sapiens) (UniProt P19429+P45379+P63316). The experiment in a line: cardiac RTF calcium sensitivity inhibitors, primary screen, biochemical, IANBD-TnC fluorescence, EC70 calcium (AID 493244).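 Further: assay run at fixed EC70 calcium of 1.6 mM.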 The following applies: IANBD-labeled cardiac RTF, Ca2+ fluorescence; at 7.15 µM; stronger effect = higher value.
Consider `Cc1nnc(NC(=O)CCC(=O)N2CCC(C)CC2)s1`, for which the inhibition is -6.77% (inactive). Consider `COc1ccc(NC(=O)CCC(=O)Nc2nnc(C3CCCCC3)s2)cc1`, for which the inhibition is -6.36% (inactive). The figure for `COc1cc(C(=O)N(C)Cc2cccc(OC)c2OC)ccc1OCC(=O)Nc1cccc(C(F)(F)F)c1` is 6.06% (inactive); for `N#CC1(Nc2ccc(-c3ccc(Cl)cc3)cc2)CCCC1` it is -2.12% (inactive). In the case of `O=C(Nc1cccnc1)c1cc2cc(Br)ccc2oc1=O`, the inhibition is 3.93% (inactive). The figure for `COC(=O)CCc1sc(Nc2ccc(Br)cc2)nc1-c1ccc(OC)cc1` is 20.8% (active); for `O=C(/C(=N\O)n1cncn1)c1ccc(Br)cc1Br` it is -6.03% (inactive).

Consider `COc1ccc(C(=O)NC2CC2)cc1OC1CCN(C/C=C/c2ccccc2)CC1`, for which the inhibition is 0.64% (inactive).

Take `CCn1c(SCc2cc(=O)n3ccsc3n2)nc2ccccc21`: the inhibition was -0.11% (inactive).

`Cc1cc(C)cc(OCC(=O)NNC(=O)CCN2C(=O)c3ccccc3C2=O)c1`: the inhibition was -1.71% (inactive). Turning to `Cc1cccc(-c2c(NC(=O)c3ccco3)oc3ccc(Cl)cc3c2=O)c1`, the inhibition is -4.74% (inactive). In the case of `Cc1ccc(S(=O)(=O)N(CC(=O)N2CCc3ccccc3C2)c2cccc(Cl)c2)cc1`, the inhibition is -9% (inactive). Regarding `CC(=O)Nc1nc(N(C)C)nc(N(C)C)n1`, the inhibition is 2.09% (inactive). Consider `COc1ccc(C(F)(F)F)cc1N/C=C\c1nnnn1-c1ccc(C)cc1`, for which the inhibition is -1.14% (inactive). As to `COc1cccc2cc(C(=O)NCc3ccc(C)cc3)c(=N)oc12`, the inhibition is 0.64% (inactive). Consider `CN(C)c1ccc(NC(=O)CN2C3CCCC2CC(NC(=O)c2ccccc2)C3)cc1` (centres undefined), for which the inhibition is 1.88% (inactive). Turning to `Cc1ccc(NC(=O)C2CC2)cc1S(=O)(=O)N1CCOCC1`, the inhibition is 5.9% (inactive).

For `COc1cc(OC)cc(C(=O)NCC(=O)OCc2csc(-c3ccccc3)n2)c1`, the inhibition was 17.6% (active). Consider `Cc1ccc(CN2CC(C(=O)NNC(=O)Cn3ccc(C(F)(F)F)n3)CC2=O)cc1` (centres undefined), for which the inhibition was -7.66% (inactive). With `Cc1ccc(C(=O)C[n+]2cc(-c3ccccc3)n3c2CCCCC3)cc1`, the inhibition is -12.2% (inactive) and -7.58% (inactive). For the compound `CCc1noc(C)c1C(=O)Oc1ccc(N(C)S(=O)(=O)c2ccc(C)c(C)c2)cc1`, the inhibition is 0.79% (inactive). As for `COC(=O)Cc1c(O)ccn(Cc2cccc(C(F)(F)F)c2)c1=O`, the inhibition was 1.28% (inactive).

Regarding `CCC(NC(=O)c1cc(COc2ccc(F)c(F)c2)on1)c1ccncc1` (centres undefined), the inhibition is -0.88% (inactive). For the compound `O=C(CNC(=O)C12CC3CC(CC(C3)C1)C2)OCC(=O)N1CCCCC1`, the inhibition was -10.1% (inactive). Turning to `Cc1ccccc1N(C(=O)Cc1cccs1)C(C(=O)NC1CCCCC1)c1cn(C)nc1C` (centres undefined), the inhibition is -6.48% (inactive).

`COc1cccc(N(CC(=O)NC2CCCCCC2)S(=O)(=O)c2ccccc2)c1`: the inhibition was -9.96% (inactive). Consider `CCN(CC(=O)Nc1c(F)cccc1F)C(=O)c1ccc(-c2ccc(C(C)=O)cc2)o1`, for which the inhibition is 1.58% (inactive). The figure for `O=C(C[C@H]1C(=O)N(c2ccc(F)c(F)c2)C[C@@H]1Cc1ccccc1)Nc1ccccc1` is -7.8% (inactive); for `Cc1ccc(S(=O)(=O)Cn2nnnc2CN2CCN(Cc3ccc4c(c3)OCO4)CC2)cc1` it is -16.1% (inactive). To `Cc1ccc(S(=O)(=O)N2CC(O)C[C@H]2C(=O)OCC(=O)Nc2ccc(N3CCOCC3)cc2)cc1C` (some centres undefined) belongs -9.94% (inactive). Turning to `Cc1ccc(NC(=O)C2CCC(C(C)(C)C)CC2)cc1S(=O)(=O)N1CCOCC1` (centres undefined), the inhibition is -8.96% (inactive). With `COc1ccc(NC(=O)CC2COc3ccccc3O2)c(OC)c1` (centres undefined), the inhibition was 17.3% (active). Take `COc1ccc2c(c1)cc1n2CCN=C1NN`: the inhibition is -7.01% (inactive).

Regarding `CC(C(=O)NC1CCCCC1)N1C(=O)c2cccc3cccc1c23` (centres undefined), the inhibition was 5.31% (inactive). Consider `Cc1cc2oc(=O)cc(-c3ccccc3)c2c(C)c1-c1ccc(OC(F)(F)F)cc1`, for which the inhibition is -2.33% (inactive). For the compound `N#CCCn1ncc2ccccc21`, the inhibition was -17% (inactive). Consider `Cc1cc(OCc2ccc(C(=O)Nc3ccc(C(=O)O)cc3)o2)ccc1Cl`, for which the inhibition is 2% (inactive). As to `CCCCSc1nnc2c(n1)OC=Nc1ccccc1-2`, the inhibition was -2.01% (inactive). `CCC(C)CN1CCC(CO)(Cc2ccccc2Cl)CC1` (centres undefined): the inhibition is 2.96% (inactive). For the compound `Cc1cc(NC(=O)CCC(=O)N(CC(=O)NCC2CCCO2)c2ccccc2C)no1` (centres undefined), the inhibition was -4.7% (inactive). Take `CC(=O)C1C(c2ccc(Cl)cc2)c2c(n[nH]c2C)CC1(C)O` (centres undefined): the inhibition is -5.53% (inactive).

For `CC1(C)C/C(=N/Nc2ccc([N+](=O)[O-])cc2[N+](=O)[O-])C(C)(C)O1`, the inhibition was -8.69% (inactive). The figure for `O=C(COC(=O)c1ccccc1Cl)NC1CCCCCCC1` is 3.26% (inactive); for `C/C(=N\NC(=O)COc1ccc(C)cc1[N+](=O)[O-])c1ccc2c(c1)OCCO2` it is -7.39% (inactive).
